Test results: PubChem BioAssay

Biological target: E3 ubiquitin-protein ligase XIAP (Homo sapiens) (UniProt P98170)
Assay: small molecules binding XIAP protein – biophysical, small-molecule microarray, fluorescence 635 nm, primary screen (AID 1181);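 note: score merges 667 nm emission and signal to noise over triplicate slides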
Conditions: higher = more signal

Chain of E3 ubiquitin-protein ligase XIAP (Homo sapiens) (P98170 whole entry, looked up): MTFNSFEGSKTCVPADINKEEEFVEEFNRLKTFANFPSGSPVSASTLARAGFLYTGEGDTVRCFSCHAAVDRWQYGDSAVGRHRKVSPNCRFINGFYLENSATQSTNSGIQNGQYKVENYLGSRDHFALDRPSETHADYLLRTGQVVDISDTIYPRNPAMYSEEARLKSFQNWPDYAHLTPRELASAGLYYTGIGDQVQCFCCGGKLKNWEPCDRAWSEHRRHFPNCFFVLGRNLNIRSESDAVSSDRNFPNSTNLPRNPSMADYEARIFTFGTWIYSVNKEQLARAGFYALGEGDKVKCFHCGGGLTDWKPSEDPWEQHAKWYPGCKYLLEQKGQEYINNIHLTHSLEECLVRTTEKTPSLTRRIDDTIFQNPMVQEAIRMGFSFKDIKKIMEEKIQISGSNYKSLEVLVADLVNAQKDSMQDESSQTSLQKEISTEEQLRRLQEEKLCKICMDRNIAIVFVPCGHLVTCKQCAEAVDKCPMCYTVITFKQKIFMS

Structure (SMILES) | composite z-score
O=C1OCCC=C[C@H]2OC34C=CCN(Cc5ccccc5)C(=O)[C@H]3N(CCCCCCO)C(=O)[C@@H]4C12 (some centres not stated) | -0.0918
Cc1ccc(S[C@]2(C(=O)NCCN3CCOCC3)CC(=O)N(Cc3cc(C(F)(F)F)cc(C(F)(F)F)c3)[C@@H]2c2ccc(CO)cc2I)cc1 | -0.419
CCCCCN1CC=CC23O[C@@H]4/C=C\CCC(C)OC(=O)C4[C@H]2C(=O)N(CCCCCO)[C@@H]3C1=O (some centres not stated) | -0.144
O=C1C2C=CC(C(O)c3cccs3)N(Nc3ccccc3F)C2C(=O)N1c1ccccc1 (configuration not stated) | 0.33
NCCCCCCNC(=O)[C@H]1C[C@H]2C(=O)NCC(=O)N2[C@H]1c1cccc(OCCO)c1 | 0.0785
COC(=O)C(CC#Cc1ccc2c(c1)[C@]1(C(=O)N2)[C@H](c2ccc(OCCO)cc2)N2[C@H](c3ccccc3)[C@H](c3ccccc3)OC(=O)[C@H]2[C@@H]1C(=O)NC[C@H](O)c1ccccc1)C(=O)OC | 0.104
CCCN1C(=O)[C@@]2(CCC(=O)OC(C)(C)C)N=C(c3ccc(OCCCO)cc3)O[C@H]2c2ccccc21 | 0.0223
